NPC1 promoter act: qHTS Assay for NPC1 Promoter Activators; 2.4% of 320,000 active; Potency, µM (doses to about 9.22 µM), for the others: top-dose activation, hits mostly activators; Huh7 NPC1 promoter luciferase reporter, 24 h; note: % of control where 0% means no effect; nearly all actives have a fitted effect of over 60% in size
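Readout is luciferase luminescence, reflecting NPC1 promoter activation in stably transfected Huh7 cells after 24 h compound exposure at 37 °C in reduced-serum medium with 10% FBS.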
ELG1 genotoxic: qHTS screen for small molecules that induce genotoxicity in human embryonic kidney (HEK293T) cells expressing luciferase-tagged ELG1; HEK293T ELG1-luciferase reporter, luminescence, 16 h; Potency, µM (highest dose often 46 µM), inactives show at the top dose activity change, positive = activation, actives largely listed as activators; 1.3% of 330,000 active; AID 504466, 2011; note: % of control where 0% means no effect; nearly all actives have a fitted effect of over 60% in size
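Genotoxicity was scored as increased ELG1-luciferase reporter signal, measured by ONE-Glo luminescence (30 min, room temperature). Compound or vehicle exposure of the HEK293T reporter cells lasted 16 hr at 37°C.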
Luc counter: Counterscreen for Luciferase (Kinase-Glo TM) Inhibition; Luciferin 4-monooxygenase (Photuris pensylvanica), Q27757; Kinase-Glo luciferase, ATP luminescence, 8 min; Potency, µM (doses to about 38.3 µM), for inactives: top-dose activity change, negative = inhibition, hits mostly inhibitors; 0.28% of 200,000 active; AID 1379, 2008; note: % is set by controls: 0 for no effect and ±100 for the full control effect; nearly all actives have a fitted effect of over 60% in size
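Compound is pinned into ATP-containing buffer (10 uM ATP, imidazole pH 7.2, 7 mM MgCl2). Kinase-Glo luciferase reagent is then added. Light output is recorded following an 8-min room-temperature incubation.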
Rab9 promoter act: qHTS Assay for Rab9 Promoter Activators | Huh7 Rab9 promoter-luciferase reporter, luminescence, 24 h | Potency, µM (titrated, usually from 9.22 µM), for the others: at the highest dose activation, negative = inhibition, hits mostly activators | 2.8% of 320,000 active; note: % of control where 0% means no effect; nearly all actives have a fitted effect of over 60% in size
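Huh7 cells stably carrying a Rab9 promoter-luciferase reporter, 1500 cells per well in OP-MEM I with 10% FBS, treated with compound 24 hours at 37C. Luciferase activity read by luminescence after 10 minutes with Amplite reagent.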
FLuc counter: qHTS profiling assay for firefly luciferase inhibitor/activator using purifed enzyme and Km concentrations of substrates (counterscreen for miR-21 project) | Luciferin 4-monooxygenase (Photinus pyralis), P08659 | purified FLuc, Km substrates, luminescence inhibition | Potency, µM (series often up to 57.5 µM), without a hit: at the top dose activity change, negative = inhibition, actives largely listed as inhibitors | 6.9% of 360,000 active | AID 588342, 2011;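 note: plate controls were vehicle for no effect and reference inhibitor for full effect; nearly all actives have a fitted effect of over 55% in size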
Target sequence (P08659 whole entry, looked up): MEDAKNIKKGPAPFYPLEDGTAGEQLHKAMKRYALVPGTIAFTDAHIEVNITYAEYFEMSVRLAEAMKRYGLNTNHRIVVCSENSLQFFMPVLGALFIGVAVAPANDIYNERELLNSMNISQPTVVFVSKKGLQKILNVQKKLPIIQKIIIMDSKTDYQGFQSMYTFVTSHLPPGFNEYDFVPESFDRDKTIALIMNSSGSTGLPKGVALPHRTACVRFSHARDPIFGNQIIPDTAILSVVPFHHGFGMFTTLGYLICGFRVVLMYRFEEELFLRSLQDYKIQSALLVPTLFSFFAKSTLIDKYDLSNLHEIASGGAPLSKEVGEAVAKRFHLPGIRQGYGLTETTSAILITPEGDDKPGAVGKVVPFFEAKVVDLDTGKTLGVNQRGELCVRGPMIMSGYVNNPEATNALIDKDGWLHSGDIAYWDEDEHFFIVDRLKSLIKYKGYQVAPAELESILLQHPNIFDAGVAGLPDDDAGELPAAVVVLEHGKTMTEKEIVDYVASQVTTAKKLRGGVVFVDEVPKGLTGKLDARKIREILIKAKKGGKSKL
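Biochemical qHTS of compounds, final roughly 60 µM downward over six points, against 10 nM purified firefly luciferase using Km concentrations of substrates (10 uM D-luciferin, 10 uM ATP) in Tris acetate pH 7.5 buffer; luminescence output.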
SMN2 splice enh: qHTS Assay for Enhancers of SMN2 Splice Variant Expression. 2.8% of 210,000 active. Potency, µM (highest dose often 46.1 µM), for inactives: top-dose activity change, positive = activation, usual class: activators. HEK293 SMN2-luciferase splicing reporter, luminescence, 30-36 h. AID 1458, 2008; note: % of control where 0% means no effect; nearly all actives have a fitted effect of over 55% in size
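HEK293 cells carry an SMN2 minigene-luciferase reporter in which exon 7 inclusion puts luciferase in frame. Cells were seeded at 2000 cells/well, attached for 10-12 hours, then exposed to compounds for 30-36 hours at 37C before ONE-Glo luminescence.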
* hit, by the source's call; ? = inconclusive; . = no result given; [ ] = dose if it differs, or a comment. Hits are enriched below; roughly 7.4% of the tested compounds scored in any of these assays. Calls come from the whole dose curve; as a rule, active = well fitted curve in the direction sought with a large enough effect; inconclusive = small, poorly fitted or top-dose-only effect, or another doubt; inactive = no such curve, though single readings can be large; an effect the other way counts as inactive or inconclusive. Potency is the fitted concentration of half-maximal effect.

SMILES	NPC1 promoter act	ELG1 genotoxic	Luc counter	Rab9 promoter act	FLuc counter	SMN2 splice enh
Cc1cc(C(=O)CSc2nncs2)c(C)n1Cc1ccco1	0.63µM*	?	2%	0.71µM*	4.8µM*	3%
CN1c2ccccc2Oc2nnc(N3CCN(Cc4ccccc4)CC3)cc21	23%	4%	0%	?	19µM*	.
O=C(NCCc1ccccc1)c1cc2ccccc2oc1=O	?	0%	.	8%	?	.
CCc1ccc(NC(=O)c2[nH]c(C)c(C(C)=O)c2C)cc1	1.6µM*	?	.	1.6µM*	12µM*	.
Cc1nc2cc(NCc3ccccc3O)ccc2n1Cc1ccccc1	8%	2%	4%	15%	24µM*	.
CCCCNC(=O)c1ccc2c(=O)n(Cc3ccc(OC)cc3)c(=O)[nH]c2c1	.	.	.	.	0%	1%
O=C(Cc1ccccc1)c1nc2ccccc2s1	2.5µM*	?	-13%	2.8µM*	11µM*	4µM*
O=C(/C=C/c1ccccc1)N/C(=C/c1ccccc1)C(=O)Nc1cccc(C(=O)O)c1	-1%	0%	1%	5%	24µM*	-9%
CC(C)c1ccc(NC(=O)c2n[nH]c(=O)c3ccccc23)cc1	?	?	-3%	1.6µM*	-1%	5.6µM*
O=C(COC(=O)[C@H](Cc1c[nH]c2ccccc12)NC(=O)c1ccc(Cl)cc1)Nc1ccc2c(c1)OCO2	-2%	10%	6%	2%	17µM*	-5%
NS(=O)(=O)c1ccc(N=Nc2c(O)ccc3ccccc23)cc1	7%	-10%	-5%	7%	-2%	8%
Cc1ccc(Cl)cc1NC(=S)N1CCCCCC1	-3%	1%	.	0%	3%	.
COc1ccc(-c2csc(-c3[nH]cnc3N)n2)cc1	-5%	?	-6%	-1%	?	?
O=C(NNC(=S)Nc1cccc(Cl)c1)c1ccccc1	?	7%	.	23%	?	.
Cc1[nH]n(-c2cccc(Cl)c2)c(=O)c1C=NCC(C)C	3.2µM*	21µM*	-1%	2.8µM*	24µM*	13µM*
COC(=O)c1ccc(CC(=O)c2nc3ccccc3s2)cc1	?	?	-9%	2.8µM*	3µM*	1%[1.84 µM]
CCN(CC)c1ccc(NC(=O)Nc2cccc(C(C)=O)c2)cc1	.	.	-2%	.	1.7µM*	16%
Nc1c(C(=O)Nc2ccc3c(c2)OCCO3)nnn1Cc1ccc(F)cc1	2.5µM*	?	.	2.2µM*	?	.
COc1cccc(/C=C2\Oc3ccc(O)cc3C2=O)c1O	?	?	.	?	3.4µM*	.
O=C1NCCN(Cc2ccc(F)cc2)C1=O	.	.	.	.	-2%	.
C/C(=N\Nc1ccccn1)c1ccc(OC(F)F)cc1	10%	?	0%	26%	15µM*	21%
Cc1nn(C(=O)c2c(F)cccc2F)c(C)c1S(=O)(=O)N1CCCCCC1	.	.	.	.	-18%	.
Nc1ccc2oc(-c3cccs3)nc2c1	3.2µM*	9.2µM*	.	3.5µM*	12µM*	.
Cc1c(C(=O)N(CCO)Cc2ccccc2)oc2c(F)cccc12	?	?	.	?	17µM*	.
c1ccc(OCCSc2nc3ccccc3o2)cc1	19%	14%	12%	21%	21µM*	-10%
SMILES	NPC1 promoter act	ELG1 genotoxic	Luc counter	Rab9 promoter act	FLuc counter	SMN2 splice enh
CCCCOC(=O)Nc1ccc2c(C)cc(=O)oc2c1	1.8µM*	18µM*	-2%	1.4µM*	6µM*	11µM*
Cc1cc(Cl)c2oc(C(=O)N(C)C3CCOC3)c(C)c2c1 (stereo not drawn)	?	?	.	4µM*	21µM*	.
CC1CCC/C(=C\Nc2ccc(C(=O)O)cc2)C1=O (stereo not drawn)	?	?	.	?	4.8µM*	.
CCOC(=O)N1CCc2c(sc(NCc3sccc3C)c2C(=O)Nc2cc(Cl)ccc2OC)C1	.	.	.	.	-3%	.
CCOC(=O)c1cccc(NC(=O)c2cnn(-c3ccccc3)c2-n2cccc2)c1	.	.	.	.	-11%	-40%
Cc1nn(CCC(=O)NNC(=S)NCC(C)C)c(C)c1Br	-2%	-11%	-3%	-5%	1%	-6%
CNC(=O)c1[nH]cnc1C(=O)NCC(=O)OCc1ccccc1	2%	4%	.	0%	-2%	.
Cc1cc(C(=O)COC(=O)c2ccc(Cl)c(S(N)(=O)=O)c2)c(C)n1CC1CCCO1 (stereo not drawn)	0.79µM*	?	.	0.71µM*	1.5µM*	.
CCn1cc(CNC(=O)c2ccc3nc(Cc4ccccc4F)oc3c2)cn1	0%	10%	.	-6%	?	.
COc1cccc(-c2nc(-c3ccccn3)no2)c1OC	3.5µM*	9.2µM*	-2%	2.5µM*	13µM*	13µM*
Brc1ccc(-c2csc(N3CCc4ccccc4C3)n2)cc1	0%	0%	5%	-7%	?	-6%
CCC(=O)OCC(=O)[C@@]1(OC(=O)CC)[C@H](C)C[C@@H]2[C@H]3CCC4=CC(=O)C=C[C@]4(C)[C@]3(Cl)[C@@H](O)C[C@@]21C	.	.	2%[17.1 µM]	.	.	-7%[20.6 µM]
O=C(NCCN1CCCCC1)c1ccc(I)cc1	.	.	-1%	.	.	-6%
CS(=O)(=O)c1ccccc1-c1nnc(-c2ccc(Cl)cc2)o1	-4%	13%	-2%	?	?	4%
Cc1ccc(NC(=O)C2CCCO2)cc1[N+](=O)[O-] (stereo not drawn)	6%	9%	0%	7%	-12%	5%
CN(C)S(=O)(=O)c1cccc(-c2csc(N/N=C/c3ccco3)n2)c1	10%	2%	.	25%	?	.
Oc1ccc(C=Nc2ccc(N3CCOCC3)cc2)c(O)c1	11%	-1%	-8%	-4%	17µM*	4%
O=C1CC(c2ccccc2)CC(O)=C1C=Nc1ccccc1 (stereo not drawn)	-4%	0%	-4%	1%	17µM*	-4%
Cc1cc(C(=O)COC(=O)c2nc3nccc(C)n3n2)c(C)n1CC1CCCO1 (stereo not drawn)	8%	2%	1%	-6%	-16%	-21%

Compound activity: PubChem, National Center for Advancing Translational Sciences (NCATS)
